# Assay results reported in PubChem BioAssay.
# Activity calls are given as the source filed them.
# Experiments:
# [1] = small molecules captured by biotinylated probe aFSTL3 – biochemical, small-molecule microarray, fluorescence 635/667, stem cell growth factor project, primary screen (AID 1064); details: higher = more signal;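 also: measures binding of the biotinylated anti-FSTL3 antibody to printed compounds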
# [2] = binders from COS7 lysate, DM2A8 probe, primary screen, torsin A project, cell lysate, small-molecule microarray, fluorescence 635/667 (AID 1065); details: higher = more signal, COS7 lysate expressing mutant human TOR1A
# [3] = small molecules captured by biotinylated probe aFGF2 – biochemical, small-molecule microarray, fluorescence 635/667, stem cell growth factor project, primary screen (AID 1067); details: higher = more signal;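 also: measures binding of biotinylated aFGF2 protein to printed compounds on slides; z-score merges feature fluorescence and signal-to-noise across triplicate slides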
# [4] = small molecules captured by biotinylated probe aFGF10 – biochemical, small-molecule microarray, fluorescence 635/667, stem cell growth factor project, primary screen (AID 1071); details: higher = more signal;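 also: score merges 667 nm spot intensity and signal to noise from triplicate slides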
# [5] = molecular target: Neurogenic locus notch homolog protein 2 (Homo sapiens) (UniProt Q04721); test: small molecules binding Notch2 protein – biochemical, small-molecule microarray, 635 nm fluorescence, stem cell growth factors, primary screen (AID 1073); details: higher = more signal
# Neurogenic locus notch homolog protein 2 (Homo sapiens), sequence (Q04721 whole entry, looked up, canonical isoform): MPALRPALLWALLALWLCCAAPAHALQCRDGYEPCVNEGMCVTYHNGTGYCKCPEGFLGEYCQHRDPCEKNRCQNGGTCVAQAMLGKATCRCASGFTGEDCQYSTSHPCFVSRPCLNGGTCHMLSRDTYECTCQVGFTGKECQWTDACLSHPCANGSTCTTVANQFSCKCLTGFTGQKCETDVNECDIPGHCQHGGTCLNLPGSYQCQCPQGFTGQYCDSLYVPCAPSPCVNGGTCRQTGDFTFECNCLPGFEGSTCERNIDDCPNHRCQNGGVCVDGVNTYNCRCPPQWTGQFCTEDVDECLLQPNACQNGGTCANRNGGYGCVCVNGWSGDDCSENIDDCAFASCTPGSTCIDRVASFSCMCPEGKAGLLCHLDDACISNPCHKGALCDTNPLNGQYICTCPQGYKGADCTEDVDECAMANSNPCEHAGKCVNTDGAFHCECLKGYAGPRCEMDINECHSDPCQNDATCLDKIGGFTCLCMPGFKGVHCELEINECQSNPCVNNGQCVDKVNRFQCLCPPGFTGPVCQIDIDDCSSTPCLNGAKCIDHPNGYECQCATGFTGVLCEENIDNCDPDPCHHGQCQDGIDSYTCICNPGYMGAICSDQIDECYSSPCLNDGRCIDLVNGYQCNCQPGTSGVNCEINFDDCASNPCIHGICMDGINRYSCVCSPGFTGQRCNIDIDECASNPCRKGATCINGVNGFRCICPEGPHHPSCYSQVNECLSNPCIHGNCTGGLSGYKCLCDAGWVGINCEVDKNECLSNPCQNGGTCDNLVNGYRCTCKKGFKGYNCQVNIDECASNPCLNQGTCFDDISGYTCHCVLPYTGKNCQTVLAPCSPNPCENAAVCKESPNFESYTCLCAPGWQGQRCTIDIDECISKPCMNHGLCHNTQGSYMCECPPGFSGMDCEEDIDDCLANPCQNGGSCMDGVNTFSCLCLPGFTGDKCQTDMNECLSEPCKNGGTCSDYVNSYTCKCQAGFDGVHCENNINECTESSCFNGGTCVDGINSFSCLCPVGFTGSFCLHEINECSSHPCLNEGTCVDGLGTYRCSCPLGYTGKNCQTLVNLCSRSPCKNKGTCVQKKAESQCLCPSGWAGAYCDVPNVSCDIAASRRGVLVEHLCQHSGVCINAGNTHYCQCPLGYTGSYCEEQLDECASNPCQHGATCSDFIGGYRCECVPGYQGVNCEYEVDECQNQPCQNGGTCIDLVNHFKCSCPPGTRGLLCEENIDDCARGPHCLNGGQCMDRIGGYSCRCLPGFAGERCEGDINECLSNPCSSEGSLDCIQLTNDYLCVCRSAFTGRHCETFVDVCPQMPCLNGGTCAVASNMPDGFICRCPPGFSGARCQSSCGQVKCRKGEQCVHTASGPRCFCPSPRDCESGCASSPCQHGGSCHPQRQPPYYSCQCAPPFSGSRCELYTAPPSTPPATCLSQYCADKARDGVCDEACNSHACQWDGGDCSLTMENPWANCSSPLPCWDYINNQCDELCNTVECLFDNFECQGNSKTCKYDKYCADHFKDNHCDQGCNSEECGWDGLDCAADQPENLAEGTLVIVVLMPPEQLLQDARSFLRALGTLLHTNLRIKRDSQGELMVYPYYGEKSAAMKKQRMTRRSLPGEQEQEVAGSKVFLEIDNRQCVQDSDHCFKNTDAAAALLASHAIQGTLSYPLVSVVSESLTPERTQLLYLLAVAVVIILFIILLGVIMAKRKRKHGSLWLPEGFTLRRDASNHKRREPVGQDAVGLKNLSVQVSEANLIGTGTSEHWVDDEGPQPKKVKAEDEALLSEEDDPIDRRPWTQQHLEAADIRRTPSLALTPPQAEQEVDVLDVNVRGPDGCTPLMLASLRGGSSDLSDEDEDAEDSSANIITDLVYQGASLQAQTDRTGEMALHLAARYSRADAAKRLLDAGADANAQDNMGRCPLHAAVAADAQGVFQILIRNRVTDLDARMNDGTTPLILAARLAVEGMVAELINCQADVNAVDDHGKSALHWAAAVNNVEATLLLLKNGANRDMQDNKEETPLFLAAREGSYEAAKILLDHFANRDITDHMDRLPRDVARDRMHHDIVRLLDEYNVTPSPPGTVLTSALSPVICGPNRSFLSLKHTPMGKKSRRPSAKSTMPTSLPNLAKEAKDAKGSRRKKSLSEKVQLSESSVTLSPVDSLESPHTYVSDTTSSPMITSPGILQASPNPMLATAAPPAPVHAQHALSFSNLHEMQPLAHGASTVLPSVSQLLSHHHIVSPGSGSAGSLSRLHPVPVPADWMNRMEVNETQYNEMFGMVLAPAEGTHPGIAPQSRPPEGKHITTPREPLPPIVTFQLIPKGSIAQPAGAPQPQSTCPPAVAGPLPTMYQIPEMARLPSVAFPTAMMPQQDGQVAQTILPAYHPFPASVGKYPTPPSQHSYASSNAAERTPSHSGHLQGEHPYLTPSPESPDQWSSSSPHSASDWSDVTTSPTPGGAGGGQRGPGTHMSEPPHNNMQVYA
# [6] = molecular target: Pro-neuregulin-1, membrane-bound isoform (Homo sapiens) (UniProt Q02297); test: small molecules binding neuregulin-1 protein – biochemical, small-molecule microarray, fluorescence 635/667, psychiatric disease protein project, primary screen (AID 1075); details: NRG1 binding, 635 nm fluorescence, higher = more signal;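 also: score combines 667 nm spot fluorescence with signal to noise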
# [7] = system: Neuregulin-1 EGF-like domain; test: small molecules binding NRG1 EGF domain – biochemical, small-molecule microarray, 635 nm fluorescence, primary screen (AID 1081); details: higher = more signal;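 also: binding of the protein to compounds printed on small-molecule microarray slides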
# [8] = FRG1 expression reporter modulators in myotubes – cell-based, C2C12 myotubes, firefly/Renilla luciferase, luminescence, FRG1 inhibition for FSHD, primary screen (AID 1084); details: FRG1 promoter luciferase, higher = more signal, called active from +8 up or from −8 down
# [9] = small molecules captured by biotinylated probe aFST – biochemical, small-molecule microarray, fluorescence 635/667, stem cell growth factor project, primary screen (AID 1086); details: higher = more signal;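 also: score merges 667 nm fluorescence with signal-to-noise of each printed compound spot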
# [10] = binders of probe aHhip on microarray, primary screen, stem cell growth factor project, biochemical, small-molecule microarray, fluorescence 635/667 (AID 1087); details: higher = more signal;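 also: score merges spot fluorescence at 667nm with spot signal to noise ratio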
# [11] = system: PRMT1 (protein arginine N-methyltransferase 1); test: small molecules binding arginine methyltransferase PRMT1 – biochemical, small-molecule microarray, 635 nm fluorescence, primary screen (AID 1088); details: higher = more signal;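 also: binding of Prmt1 protein to compounds spotted on small-molecule microarray slides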
# [12] = growth effects on S. cerevisiae YJM789 – YJM789 clinical isolate, OD600, 24 h, basal, primary screen (AID 1089); details: higher = more signal, called active from +8 up or from −8 down;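 also: growth of clinical yeast isolate S. cerevisiae YJM 789 seeded 1000 cells per well; test concentration not given here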
# [13] = S. pombe growth modifiers, basal conditions – strain 972, OD600, 24 h, no modulator, primary screen (AID 1090);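 also: basal condition with compound alone and no growth modifier present; test concentration not given here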; details: S. pombe 972 growth, higher = more signal, called active from +8 up or from −8 down
# [14] = budding yeast growth modifiers under rapamycin – strain BY4716, OD600, 96 h, primary screen (AID 1091); also: test concentration not given here; details: S. cerevisiae BY4716 + rapamycin, higher = more signal, called active from +8 up or from −8 down
# [15] = molecular target: Torsin-1A-interacting protein 2 (Homo sapiens) (UniProt Q8NFQ8); test: small molecules binding lysate-expressed LULL1 – cell lysate, human LULL1 lysate, 635/667 nm fluorescence, primary screen (AID 1092); details: small-molecule microarray, hLULL1 lysate binding, 635 nm fluorescence; higher = more signal;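 also: probe is lysate of COS7 cells overexpressing human LULL1; score merges per-feature 667 nm fluorescence with signal-to-noise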
# [16] = optical density change of DRC41 E. coli – strain DRC41, OD650, 24 h, E. coli filamentation project, primary screen (AID 1093);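 also: MC1000 strain lacking acrAB efflux and sulA so SOS filamentation is blocked; test concentration not given here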; details: E. coli DRC41 growth, higher = more signal, called active from +8 up or from −8 down
# [17] = probe aLefty2 binding to arrayed compounds – biochemical, biotinylated probe, 635/667 nm fluorescence, primary screen (AID 1094); details: small-molecule microarray, higher = more signal;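 also: score merges spot fluorescence near 667 nm with spot signal-to-noise ratio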
# [18] = system: Noggin (protein binding on small-molecule microarray); test: small molecules binding Noggin protein – biochemical, 635/667 nm fluorescence, primary screen (AID 1095); details: 635 nm fluorescence, higher = more signal;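 also: score merges 667 nm feature fluorescence with signal to noise over triplicate slides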
# [19] = molecular target: Neurogenic locus notch homolog protein 3 (Homo sapiens) (UniProt Q9UM47); test: small molecules binding NOTCH3 protein – biochemical, 635/667 nm fluorescence, primary screen (AID 1096); details: small-molecule microarray, 635 nm fluorescence, higher = more signal
# Neurogenic locus notch homolog protein 3 (Homo sapiens), sequence (Q9UM47 whole entry, looked up): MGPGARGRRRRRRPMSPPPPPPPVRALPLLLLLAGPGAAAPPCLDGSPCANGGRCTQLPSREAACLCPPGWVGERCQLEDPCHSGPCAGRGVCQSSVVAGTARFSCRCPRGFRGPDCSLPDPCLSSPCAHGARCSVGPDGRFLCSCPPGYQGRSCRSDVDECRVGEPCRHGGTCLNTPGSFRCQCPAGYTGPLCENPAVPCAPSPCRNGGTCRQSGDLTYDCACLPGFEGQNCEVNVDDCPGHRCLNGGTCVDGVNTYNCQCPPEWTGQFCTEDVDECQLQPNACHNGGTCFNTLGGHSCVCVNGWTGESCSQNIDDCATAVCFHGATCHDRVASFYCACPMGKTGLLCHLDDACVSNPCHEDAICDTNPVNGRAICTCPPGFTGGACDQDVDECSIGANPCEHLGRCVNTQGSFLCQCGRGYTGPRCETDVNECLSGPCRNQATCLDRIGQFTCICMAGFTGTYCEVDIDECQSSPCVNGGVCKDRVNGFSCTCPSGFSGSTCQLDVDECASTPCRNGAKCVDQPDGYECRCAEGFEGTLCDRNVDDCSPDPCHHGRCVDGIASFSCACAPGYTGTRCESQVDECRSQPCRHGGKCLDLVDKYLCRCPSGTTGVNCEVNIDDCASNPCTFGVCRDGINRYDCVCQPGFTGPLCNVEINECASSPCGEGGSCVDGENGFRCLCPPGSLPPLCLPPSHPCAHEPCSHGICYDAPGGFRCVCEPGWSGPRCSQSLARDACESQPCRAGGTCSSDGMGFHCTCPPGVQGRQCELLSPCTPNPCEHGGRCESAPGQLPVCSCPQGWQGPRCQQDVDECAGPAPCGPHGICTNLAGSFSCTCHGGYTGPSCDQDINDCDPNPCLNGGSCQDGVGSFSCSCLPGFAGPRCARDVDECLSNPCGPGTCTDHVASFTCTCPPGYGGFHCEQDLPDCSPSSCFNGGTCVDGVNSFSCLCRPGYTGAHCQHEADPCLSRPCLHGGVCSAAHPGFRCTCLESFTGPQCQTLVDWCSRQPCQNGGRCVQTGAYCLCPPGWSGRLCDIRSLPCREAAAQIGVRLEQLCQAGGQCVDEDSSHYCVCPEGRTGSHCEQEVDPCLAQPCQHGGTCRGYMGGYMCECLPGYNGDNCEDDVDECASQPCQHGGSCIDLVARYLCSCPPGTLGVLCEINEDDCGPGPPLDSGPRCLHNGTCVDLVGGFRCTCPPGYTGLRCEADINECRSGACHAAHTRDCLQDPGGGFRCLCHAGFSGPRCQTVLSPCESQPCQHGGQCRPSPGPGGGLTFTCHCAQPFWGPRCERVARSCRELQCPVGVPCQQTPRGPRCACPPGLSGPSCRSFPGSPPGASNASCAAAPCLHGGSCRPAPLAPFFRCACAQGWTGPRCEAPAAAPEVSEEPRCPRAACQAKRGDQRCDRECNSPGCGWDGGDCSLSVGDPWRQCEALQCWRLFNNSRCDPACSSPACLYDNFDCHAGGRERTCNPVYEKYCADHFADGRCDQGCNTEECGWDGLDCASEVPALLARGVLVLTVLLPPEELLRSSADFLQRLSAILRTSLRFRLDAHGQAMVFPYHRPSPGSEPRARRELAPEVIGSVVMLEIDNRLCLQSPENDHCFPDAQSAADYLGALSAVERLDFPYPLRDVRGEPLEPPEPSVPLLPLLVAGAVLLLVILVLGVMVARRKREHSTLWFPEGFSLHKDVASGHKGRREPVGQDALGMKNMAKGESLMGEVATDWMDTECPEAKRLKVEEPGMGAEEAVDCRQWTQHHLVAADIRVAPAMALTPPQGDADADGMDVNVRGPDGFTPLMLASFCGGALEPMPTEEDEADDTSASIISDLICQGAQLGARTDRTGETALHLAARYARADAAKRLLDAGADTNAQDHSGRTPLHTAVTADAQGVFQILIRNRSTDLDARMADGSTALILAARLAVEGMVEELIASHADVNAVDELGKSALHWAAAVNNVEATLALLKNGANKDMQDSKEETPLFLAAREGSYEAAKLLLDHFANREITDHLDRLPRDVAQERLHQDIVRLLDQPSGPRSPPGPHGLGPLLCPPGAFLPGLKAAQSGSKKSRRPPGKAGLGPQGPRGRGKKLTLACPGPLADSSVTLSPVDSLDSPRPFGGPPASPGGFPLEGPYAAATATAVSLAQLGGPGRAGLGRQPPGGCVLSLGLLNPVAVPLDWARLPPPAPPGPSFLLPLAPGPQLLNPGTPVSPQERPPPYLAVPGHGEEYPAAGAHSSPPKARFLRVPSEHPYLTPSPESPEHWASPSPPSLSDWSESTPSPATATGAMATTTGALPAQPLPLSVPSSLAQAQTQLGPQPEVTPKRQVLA
# [20] = probe aEGFR binding to arrayed compounds – biochemical, biotinylated probe, 635/667 nm fluorescence, primary screen (AID 1097); details: small-molecule microarray, higher = more signal;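 also: probe is a biotinylated anti-EGFR antibody binding compounds printed on slides; score combines fluorescence near 667 nm and signal to noise of each spot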
Structure (SMILES),composite z-score [1],composite z-score [2],composite z-score [3],composite z-score [4],composite z-score [5],composite z-score [6],composite z-score [7],z-score [8],composite z-score [9],composite z-score [10],composite z-score [11],z-score [12],z-score [13],z-score [14],composite z-score [15],z-score [16],composite z-score [17],composite z-score [18],composite z-score [19],composite z-score [20]
O=C1OCCC=C[C@H]2OC34C=CCN(c5ccc6ccccc6c5)C(=O)[C@H]3N(CCO)C(=O)[C@@H]4C12 (stereo not given in full),-0.562,-0.171,-0.119,-0.175,-0.397,-0.863,0.464,0.149 (inactive),-0.847,-0.672,-0.3,-0.735 (inactive),-0.737 (inactive),-0.171 (inactive),-0.686,-0.021 (inactive),-0.314,-0.251,0.301,-0.0353
COc1ccc([Si](C)(C)[C@@H]2[C@@H](CC(=O)N3Cc4ccccc4C[C@H]3CO)O[C@]3(C(=O)N(Cc4cccc(N5CCOC5=O)c4)c4ccccc43)[C@H]2C)cc1,-0.38,0.671,-0.0264,0.147,0.331,0.309,0.876,-1.64 (inactive),0.0495,-0.0618,1.56,-1.45 (inactive),0.837 (inactive),1.77 (inactive),1.15,0.742 (inactive),-0.121,1.42,1.12,-0.0972
O=C1N(Cc2ccccc2)c2ccccc2C[C@@]12COC(c1ccc(OCCCO)cc1)=N2,0.689,0.445,-0.0592,0.979,0.984,1,1.23,-1.14 (inactive),0.361,-0.0237,1.56,-0.91 (inactive),-1.56 (inactive),2.83 (inactive),3,1.54 (inactive),0.249,1.07,0.944,-0.0238
CN(C)CCCNC(=O)[C@@]1(C)c2ccccc2C(=O)N(Cc2ccc(OC(F)(F)F)cc2)[C@H]1c1ccc(CO)cc1,0.462,-0.674,-0.0587,-0.959,-0.538,1.35,0.161,-2.46 (inactive),-0.329,-0.435,1.21,-1.7 (inactive),-1.93 (inactive),-1.42 (inactive),1.53,0.649 (inactive),0.0239,-0.552,-0.0992,-0.229
[N-]=[N+]=Nc1ccccc1C[C@@]1(C(=O)NCc2ccccc2)N=C(c2ccc(OCCCO)cc2)O[C@@H]1c1ccccc1N=[N+]=[N-],0.581,0.504,0.0678,1.04,1.09,0.966,1.06,-1.24 (inactive),0.602,-0.175,1.58,-0.642 (inactive),-0.468 (inactive),5.27 (inactive),1.69,0.0498 (inactive),0.469,1.2,0.762,0.0883
COc1ccc(C(=O)Nc2ccc(CN3C(=O)[C@@]4(O[C@@H](CCn5cc(CCO)nn5)[C@H]([Si](C)(C)c5ccc(OC)cc5)[C@H]4C)c4ccccc43)cc2)cc1,-0.249,0.269,-0.0613,0.462,0.534,0.587,1.16,-3.59 (inactive),0.859,-0.137,1.34,0.704 (inactive),-6.58 (inactive),0.377 (inactive),1.26,-0.583 (inactive),0.0868,0.926,1.11,-0.0271
CCCC=C(CCC)[C@@H](NC(=O)OCC(C)C)c1ccc(C(=O)OC)cc1,-0.443,0.477,-0.0596,0.161,0.638,0.224,0.362,-0.705 (inactive),0.107,2.35,0.586,-0.245 (inactive),0.354 (inactive),-0.894 (inactive),0.893,0.0664 (inactive),0.0506,0.421,0.621,-0.123
O=C(NCc1ccccc1)[C@@H]1c2ccccc2C(=O)N(Cc2ccc(OC(F)(F)F)cc2)[C@H]1c1ccc(CO)cc1,0.85,0.0787,-0.0784,-0.225,-0.674,1.19,0.921,-1.37 (inactive),0.0209,0.321,0.594,-0.347 (inactive),-0.753 (inactive),-0.574 (inactive),2.62,0.301 (inactive),-0.128,-0.262,-0.577,0.148
CCCCC(O)C1C=CC2C(=O)N(c3ccccc3)C(=O)C2N1Nc1ccc([N+](=O)[O-])cc1 (stereo not given),0.108,0.0331,-0.0004,0.531,1.06,1.58,1.35,0.456 (inactive),1.27,-0.154,1.55,-0.676 (inactive),0.429 (inactive),0.154 (inactive),3.68,0.916 (inactive),-0.144,0.146,1.11,-0.0828
O=C1O[C@@H](c2ccccc2)[C@@H](c2ccccc2)N2[C@@H](c3ccc(OCCO)cc3)[C@]3(C(=O)Nc4ccc(C#CCCO)cc43)[C@@H](C(=O)O)[C@H]12,1.47,0.431,0.213,0.749,0.882,1.46,1.24,-1.75 (inactive),1.9,0.102,1.53,0.659 (inactive),0.799 (inactive),-0.261 (inactive),2.68,0.543 (inactive),1.03,1.31,1.04,0.853
CC(C)NC(=O)[C@@]1(C)c2ccccc2C(=O)N(Cc2ccccc2)[C@H]1c1ccc(CO)cc1,0.267,0.824,-0.169,-0.548,-1.12,1,0.814,-2.47 (inactive),-0.875,-0.291,1.53,-1.46 (inactive),0.138 (inactive),-0.932 (inactive),3.22,1.11 (inactive),-0.13,-0.644,-0.554,-0.0035
CN(C)C(=O)[C@]1(Cc2ccccc2)N=C(c2ccc(OCCCO)cc2)O[C@@H]1c1ccccc1CN=[N+]=[N-],-0.106,1.31,-0.0465,1.18,1.62,1.33,1.22,-0.783 (inactive),0.879,-0.126,1.53,-1.8 (inactive),-0.531 (inactive),-0.293 (inactive),3.15,0.702 (inactive),-0.0153,0.605,1.07,0.0176
CCOC(=O)C1=C[C@@H](C(C)(C)C)N(S(=O)(=O)c2ccc(C)cc2)[C@H]1c1ccc(C#N)cc1,0.116,0.255,-0.0181,0.707,1.35,1.32,1.22,-0.793 (inactive),0.313,0.144,1.56,0.3 (inactive),2.17 (inactive),1.75 (inactive),2.88,0.0374 (inactive),0.419,0.198,1.01,0.126
COC(=O)[C@@]1(Cc2ccc(F)cc2)[C@H]2c3cc(C(=O)N4CCCC4)n(CCc4ccccn4)c3C[C@H]2CN1C(=O)c1ccccc1,0.319,-0.439,0.165,0.124,1.43,1.8,1.4,1.23 (inactive),0.858,-0.201,-0.63,-0.0526 (inactive),0.804 (inactive),0.414 (inactive),2.89,-0.223 (inactive),0.181,-0.701,0.572,-0.164
CCCCCCc1nc(Cc2cc(OC)c(OC)c(OC)c2)cc2c1[Si](C(C)C)(C(C)C)O[C@H]2c1ccccc1,-0.557,0.251,-0.0599,0.0804,0.191,-0.0387,-0.712,-0.361 (inactive),0.0506,0.0677,0.811,0.153 (inactive),0.87 (inactive),0.0217 (inactive),-0.0751,-1.41 (inactive),-0.176,0.619,0.819,-0.0975
COCCOC(=O)N1C(=O)[C@@]2(c3cc(C#CCC(C(=O)OC)C(=O)OC)ccc31)[C@H](C(N)=O)[C@H]1C(=O)O[C@H](c3ccccc3)[C@H](c3ccccc3)N1[C@@H]2c1ccc(O)cc1,-0.291,0.79,0.015,1.2,1.57,1.6,1.23,3.78 (inactive),0.838,0.0768,1.54,2.77 (inactive),2.65 (inactive),7.43 (inactive),2.58,0.819 (inactive),0.126,1.12,1.07,0.0254
CCCN1C(=O)[C@]2(CCC(=O)OC(C)(C)C)N=C(c3ccc(OCCCO)cc3)O[C@@H]2c2ccccc21,0.678,1.24,-0.0136,0.152,0.399,0.421,1.07,0.177 (inactive),0.0678,-0.0645,1.52,-1.93 (inactive),-0.474 (inactive),1.5 (inactive),1.62,0.916 (inactive),0.151,1.37,0.571,-0.134
CCCNC(=O)[C@@]1(Sc2ccc(C)cc2)CC(=O)N(Cc2ccccc2Cl)[C@@H]1c1ccc(CO)cc1I,0.746,-1.23,-0.127,-0.391,-1.13,1.4,0.895,-1.6 (inactive),0.0493,0.106,0.16,-1.17 (inactive),-3.81 (inactive),1.82 (inactive),2.08,0.545 (inactive),0.328,-1.24,-0.502,-0.267
C=C(COC)C(=O)CC[C@H](OC(=O)c1cccnc1)c1ccc(OCCO)cc1,-0.21,0.43,-0.133,1.2,0.144,0.865,1.29,-0.742 (inactive),0.21,-0.0618,1.52,-0.191 (inactive),-1.48 (inactive),0.535 (inactive),1.48,0.105 (inactive),-0.155,1.22,0.78,-0.113
CC1CC/C=C\[C@H]2OC34C=CCN(Cc5ccccc5)C(=O)[C@H]3N(CCCCCCO)C(=O)[C@@H]4C2C(=O)O1 (stereo not given in full),0.261,0.96,-0.116,-0.994,-0.763,1.91,1.19,-0.1 (inactive),-0.696,-0.226,0.661,-0.617 (inactive),-0.623 (inactive),-0.482 (inactive),2.31,0.246 (inactive),-0.163,-1.78,-0.397,-0.0773
